Here are results for 50 compounds from ChEMBL document CHEMBL3988442, “University of Dundee, Small-Polar-MMV Screening Library” (2021).

This test concerns Trypanosoma brucei. Description: Trypanosoma brucei 72 hour study. It is filed as functional, organism-based. On the set-up: scale not given: in the data most compounds retested in dose-response had high values.

Among all 66,000 compounds or so, about 960 (1.5%) showed an effect of 50% or more. The list comes from a sample in which strong results are over-represented; it also holds similar structures and randomly drawn compounds.

With `COC(=O)c1ccc(N2CCN(C(=O)c3ccco3)C(C)C2)cc1` (configuration not stated), where the note is “30.3 µM, […]”, the “Percent Effect” value was 90.39%.

In the case of `COC(=O)c1ccc(N2CCN(C(=O)c3cc(C)no3)C(C)C2)cc1` (configuration not stated), the “Percent Effect” value (30.3 µM, […]) worked out at 29.28%.

For the compound `CCC(=O)N1CCN(c2ccc(C(=O)OC)cc2)CC1C` (configuration not stated), the “Percent Effect” value (30 µM, 30.03 µM) turned out to be 6.915%.

As to `COC(=O)c1ccc(N2CCN(C(=O)C3CCC3)C(C)C2)cc1` (configuration not stated), where the note is “30 µM, 30.03 µM”, the “Percent Effect” value amounted to 50.56%.

On to `COC(=O)c1ccc(N2CCN(C(=O)C3CC3)C(C)C2)cc1` (configuration not stated), for which, for the setting “30 µM, 30.03 µM”, the “Percent Effect” value is recorded as -2.442%.

As for `Cl.Nc1nc(Nc2ccccc2)cc(N2CCNCC2)n1`, the “Percent Effect” value is -11.41% (30.3 µM, […]) and -70.99% (10 mM, 10 mM as filed; unlikely as a test dose).

In the case of `Cn1cccc1C(=O)N1CCN(CC2CC2)c2ncccc2C1`, the “Percent Effect” value (30 µM, 30.03 µM) was 57.2%.

In the case of `O=C(c1cccs1)N1CCN(CC2CC2)c2ncccc2C1`, for the setting “30 µM, 30.03 µM”, the “Percent Effect” value is reported as -33.24%.

As for `CN1CCN(C(=O)c2cccn2C)Cc2cccnc21`, the “Percent Effect” value (30.3 µM, […]) is listed as -5.91%.

On to `Cc1nc(C(=O)NS(=O)(=O)c2cccc(C#N)c2)cs1`, for which the “Percent Effect” value (30.3 µM, […]) is listed as 2.101%.

On to `COCC1c2c(cnn2CC2CC2)CCN1Cc1ccc(C)o1.O=C(O)C(F)(F)F.O=C(O)C(F)(F)F` (configuration not stated), for which the “Percent Effect” value (30.3 µM, […]) was -1.349%.

As for `O=C(NCCc1ccn(-c2ccccc2)n1)N1CCCC(O)C1` (configuration not stated), the “Percent Effect” value (10 µM) came to 103.1%.

For `O=C(NCCC1Cc2ccccc2C1)N1CCCC(O)C1` (configuration not stated), the “Percent Effect” value (30.3 µM, […]) is reported as -66.43%.

On to `CCOC1CCCN(C(=O)c2nn(-c3ccccc3F)cc2O)C1` (configuration not stated), for which, under “30.3 µM, […]”, the “Percent Effect” value is on record as -12.09%.

Take `CCOC1CCCN(C(=O)NCCc2ccn(-c3ccccc3)n2)C1` (configuration not stated): the “Percent Effect” value (30 µM, 30.03 µM) was found to be 99.66%.

As for `O=C(NCc1nn(-c2ccccc2)c2c1CCC2)N1CCCC(O)C1` (configuration not stated), for the setting “10 µM”, the “Percent Effect” value is on record as -55.19%.

Take `O=C(NCCc1ccn(-c2ccccc2)n1)N1CCCC(CO)C1` (configuration not stated): the “Percent Effect” value (10 µM) is on record as 104%.

Turning to `O=C(NCC1CCCN(C(=O)NCCc2ccccc2)C1)c1ccco1` (configuration not stated), for the setting “30.3 µM, […]”, the “Percent Effect” value is on record as 15.56%.

For the compound `COc1ccccc1CNC(=O)N1CCCC(CO)C1` (configuration not stated), the “Percent Effect” value (30 µM, 30.03 µM) is listed as -45.66%.

For `CCOC1CCN(C(=O)NCCc2ccn(-c3ccccc3)n2)CC1`, the “Percent Effect” value (10 µM) is -34.62%.

On to `CSc1ccccc1C(=O)N1C[C@H]2CC[C@@H]1CN(C(=O)N(C)C)C2`, for which the “Percent Effect” value (30 µM, 30.03 µM) is -19.87%.

Consider `O=C(O)C(F)(F)F.O=C([C@H]1CC[C@@H]2[C@@H](CCN2C2CCCC2)O1)N1CCOCC1`, for which, under “30.3 µM, […]”, the “Percent Effect” value was determined as 3.599%.

Take `Cc1ccc(CN2CCC3(CCC3NC(=O)c3ccn(C)c3)CC2)s1.O=C(O)C(F)(F)F` (configuration not stated): the “Percent Effect” value (30 µM, 30.03 µM) is listed as -8.436%.

Turning to `COc1c(CNCCNC(=O)c2ccccc2)c(C)nn1C.Cl`, for the setting “30.3 µM, […]”, the “Percent Effect” value is recorded as -11.06%.

As to `CCN(C)S(=O)(=O)NCC(O)c1c(Cl)cccc1Cl` (configuration not stated), the “Percent Effect” value (30 µM, 30.03 µM) was -61.52%.

Consider `Cc1ccccc1N1CCN(C(=O)c2ccc[nH]2)C(C)C1` (configuration not stated), for which the “Percent Effect” value (30 µM, 30.03 µM) is on record as 53.58%.

`Cc1ccccc1N1CCN(C(=O)c2cscn2)C(C)C1` (configuration not stated): for the setting “30.3 µM, […]”, the “Percent Effect” value was -44.71%.

As to `CSc1ncc(C(=O)N2CCN(c3ccccc3C)CC2C)cn1` (configuration not stated), the “Percent Effect” value (30.3 µM, […]) is -20.66%.

In the case of `CNc1cc(C(=O)NCCC2=CSC3=NCCCN23)ccn1`, the “Percent Effect” value (30.3 µM, […]) is 4.45%.

As to `Cc1cc(C)n(CC2CCCCN2C(=O)c2ccc3c(c2)COC3)n1` (configuration not stated), the “Percent Effect” value by setting is: (10 µM) -3.538%; (30.3 µM, […]) 12.9%.

For `O=C(CN1CCC(c2cc(=O)n3c(n2)CCCCC3)C1)N1CCCCC1.O=C(O)CC(O)(CC(=O)O)C(=O)O` (configuration not stated), where the note is “30.3 µM, […]”, the “Percent Effect” value was -90.53%.

On to `CC(=O)NC1CC(C)(C)Cc2c1cnn2-c1cccc(F)c1` (configuration not stated), for which the “Percent Effect” value (30 µM, 30.03 µM) was -59.29%.

For the compound `CC1(C)Cc2c(cnn2-c2ccccc2)C(NC2CCSCC2)C1` (configuration not stated), the “Percent Effect” value (30 µM, 30.03 µM) stood at 82.22%.

Consider `CC1(C)Cc2c(cnn2-c2cccc(F)c2)C(NC2CCSCC2)C1` (configuration not stated), for which the “Percent Effect” value (30 µM, 30.03 µM) was 99.5%.

Take `Cc1nn(-c2ccccc2)c(C)c1CNC(=O)NC1CC1`: the “Percent Effect” value (30 µM, 30.03 µM) is given as -13.2%.

On to `CCC(Nc1nnnn1-c1ccccc1)C(=O)NC1CCSCC1` (configuration not stated), for which the “Percent Effect” value (30 µM, 30.03 µM) was -25.42%.

Regarding `CS(=O)(=O)NC(=O)c1nnn(-c2cccc(F)c2)c1C1CC1`, for the setting “30.3 µM, […]”, the “Percent Effect” value was -19.55%.

For `O=C(O)C(F)(F)F.O=C(O)C(F)(F)F.c1ccc(CN2CC[C@@H]3O[C@@H](COCC4CCOCC4)CC[C@@H]32)nc1`, under “30 µM, 30.03 µM”, the “Percent Effect” value stood at 11.6%.

Consider `Nc1ccnc(N2C[C@@H]3CC[C@H](C2)N(CC2CCC2)C3=O)n1`, for which, where the note is “30 µM, 30.03 µM”, the “Percent Effect” value is given as -6.843%.

As for `COc1ncccc1CN1CC[C@]2(C[C@@H](OCc3ccccn3)CO2)C1.O=C(O)C(F)(F)F.O=C(O)C(F)(F)F.O=C(O)C(F)(F)F`, under “30 µM, 30.03 µM”, the “Percent Effect” value is given as 2.267%.

In the case of `CCSc1ccc(C(=O)N2CC[C@](O)(CC)[C@H](O)C2)s1`, the “Percent Effect” value (30.3 µM, […]) is reported as -1.451%.

`COc1ccccc1CN1CCCCC1c1n[nH]cc1-c1cc(C)no1.Cl` (configuration not stated): for the setting “30.3 µM, […]”, the “Percent Effect” value worked out at 99.66%.

As for `COCCN1CC[C@@H]2CN(Cc3nccn3C)C[C@@H]2C1.O=C(O)C(F)(F)F.O=C(O)C(F)(F)F`, for the setting “30 µM, 30.03 µM”, the “Percent Effect” value was 27.97%.

Turning to `O=C(O)C(F)(F)F.O=C(O)C(F)(F)F.c1cnc(N2C[C@H]3CCN(CCN4CCCC4)C[C@H]3C2)cn1`, the “Percent Effect” value (30.3 µM, […]) was determined as 4.729%.

On to `OC1(CN2CCC(Oc3cccc(C(F)(F)F)c3)CC2)CCNC1` (configuration not stated), for which, where the note is “30 µM, 30.03 µM”, the “Percent Effect” value is listed as 92%.

Regarding `Cc1nccn1CCCn1cncc1-c1ccc2c(c1)CCC(C)N2C.Cl` (configuration not stated), the “Percent Effect” value (30.3 µM, […]) was 17.11%.

`O=C(Nc1ccc(-c2cnc(NCCO)nc2)cc1)[C@@H]1CCCCN1`: under “30.3 µM, […]”, the “Percent Effect” value is given as 53.19%.

Turning to `Cn1cccc1C(O)CNS(=O)(=O)c1ccccc1F` (configuration not stated), for the setting “30.3 µM, […]”, the “Percent Effect” value is reported as 21.76%.

As to `O=C(c1cccnc1)N1CCC(Oc2cccc(C(F)(F)F)c2)CC1`, for the setting “30.3 µM, […]”, the “Percent Effect” value stood at 6.021%.

On to `COCCn1ccc2cc(NC(C)=O)ccc21`, for which the “Percent Effect” value (30 µM, 30.03 µM) is given as 20.32%.
